24 compounds from ChEMBL document CHEMBL4296182, “CO-ADD screening of NIH NCI Diversity Set V” can be followed below.

In one assay the test system is Staphylococcus aureus. The experiment in a line: Antibacterial activity against Staphylococcus aureus MRSA ATCC 43300 (CO-ADD:GP_020); MIC in CAMBH media using NBS plates, by Resazurin F(560/590). In kind it is functional. The conditions noted are these: Concentration 20 uM, ASSAY_TEST Inhibition of Bacterial Growth, detection method Resazurin, Fluorescence (ex560/em590), MEDIA CAMHB, plate type 384well, CORNING #3640, time 18 hr.

A further assay concerns Acinetobacter baumannii. The experiment in a line: Antibacterial activity against Acinetobacter baumannii ATCC 19606 (CO-ADD:GN_034); MIC in CAMBH media using NBS plates, by Resazurin F(560/590). In kind it is functional. As to conditions: Concentration 20 uM, ASSAY_TEST Inhibition of Bacterial Growth, detection method Resazurin, Fluorescence (ex560/em590), MEDIA CAMHB, plate type 384well, CORNING #3640, time 18 hr. (In general: The colour change of resazurin is a common sign of viable cells or microbes.)

The next assay has as its system Escherichia coli. Kind of assay: Antibacterial activity against Escherichia coli ATCC 25922 (CO-ADD:GN_001); MIC in CAMBH media using NBS plates, by Resazurin F(560/590). In kind it is functional. As to conditions: Concentration 20 uM, ASSAY_TEST Inhibition of Bacterial Growth, detection method Resazurin, Fluorescence (ex560/em590), MEDIA CAMHB, plate type 384well, CORNING #3640, time 18 hr.

A further assay has as its system Klebsiella pneumoniae. As to conditions: Concentration 20 uM; ASSAY_TEST Inhibition of Bacterial Growth; detection method Absorption (OD600); MEDIA CAMHB; plate type 384well; NBS; CORNING #3640; time 18 hr.
The subject of another assay is Candida albicans. The conditions noted are these: 20 µM.
Another assay concerns Cryptococcus neoformans. The conditions noted are these: Concentration 20 uM; ASSAY_TEST Inhibition of Fungal Growth; detection method Resazurin; Absorption (OD600-OD570); plate type 384well; NBS; CORNING #3640.

For part of these data: Potency and affinity values are given separately.

Consider `C=C(C)CN1C(=O)C(C)S/C1=N/N=C1/SCC(=O)N1C` (centres undefined), for which the Inhibition with Staphylococcus aureus was 12.61%; in the assay on Acinetobacter baumannii it was 8.16%; in the assay with Escherichia coli it was 1.61%; with Klebsiella pneumoniae, 14.62%; in the assay with Candida albicans, 6.81%; with Cryptococcus neoformans it was -8.83%.
Consider `O=C(Nc1ccccc1-c1ccccc1)C(=O)Nc1ccccc1-c1ccccc1`, for which the Inhibition in the assay on Staphylococcus aureus was 3.9%; in the assay on Acinetobacter baumannii it was -8.51%; in the assay on Escherichia coli, -14.91%; in the assay with Klebsiella pneumoniae, 2.5%; in the assay with Candida albicans, 2.13%; in the assay on Cryptococcus neoformans, 4.35%.
In the case of `O=C(/C=C\c1ccc(O)c(O)c1)OC1C(O)CC(OC(=O)/C=C/c2ccc(O)c(O)c2)(C(=O)O)CC1O` (centres undefined), the Inhibition was 21.21% with Staphylococcus aureus; -10.3% with Acinetobacter baumannii; 9.77% in the assay with Escherichia coli; 14% in the assay on Klebsiella pneumoniae; -2.85% with Candida albicans; -1.87% in the assay on Cryptococcus neoformans.
As to `COc1cnc(SC)nc1Nc1ccc(C#N)cc1`, the Inhibition with Staphylococcus aureus is 3.83%; with Acinetobacter baumannii, 28.01%; with Escherichia coli it was 14.33%; with Klebsiella pneumoniae, 23.54%; with Candida albicans, 4.47%; in the assay with Cryptococcus neoformans, -3.99%.
Regarding `O=C(Nc1ccc2ncccc2c1)Nc1ccc2ncccc2c1`, the Inhibition with Staphylococcus aureus was 9.01%; with Acinetobacter baumannii, -26.89%; in the assay on Escherichia coli, 13.25%; in the assay with Klebsiella pneumoniae, 9.25%; in the assay with Candida albicans it was 0.58%; in the assay on Cryptococcus neoformans, -19.53%.
In the case of `c1ccc(-c2nnc(-c3ccccc3)nn2)cc1`, the Inhibition was 8.93% with Staphylococcus aureus; 4.53% in the assay with Acinetobacter baumannii; 11.38% in the assay on Escherichia coli; -4.08% in the assay on Klebsiella pneumoniae; -1.88% in the assay with Candida albicans; -7.33% with Cryptococcus neoformans.
Consider `O=C(O)C1OCC2(CO1)COC(C(=O)O)OC2` (centres undefined), for which the Inhibition in the assay on Staphylococcus aureus is 10.92%; in the assay with Acinetobacter baumannii, -13.06%; in the assay on Escherichia coli, 10.47%; in the assay with Klebsiella pneumoniae, 3.27%; in the assay with Candida albicans, 1.43%; in the assay with Cryptococcus neoformans, -1.34%.
On to `O=C(Nc1ccc(C(=O)O)c(O)c1)c1ccccc1` [BENZOYLPAS], for which the Inhibition with Staphylococcus aureus is -3.42%; in the assay with Acinetobacter baumannii it was -17.37%; with Escherichia coli it was 4.17%; in the assay with Klebsiella pneumoniae, 3.36%; in the assay on Candida albicans, 6.26%; in the assay with Cryptococcus neoformans it was -5.98%.
Take `Br.CN(C)c1n/c(=N/Cc2ccco2)ss1`: the Inhibition in the assay on Staphylococcus aureus is 15.96%; in the assay with Acinetobacter baumannii, 6%; in the assay with Escherichia coli, 7.56%; in the assay with Klebsiella pneumoniae, 27.1%; in the assay on Candida albicans, 6.89%; in the assay with Cryptococcus neoformans, -13.39%.
As to `Cc1cccc(N2CCN(CC(O)COc3ccc(Cl)cc3)CC2)c1` (centres undefined), the Inhibition is 13.02% with Staphylococcus aureus; 4.97% with Acinetobacter baumannii; 5.23% in the assay with Escherichia coli; 7.2% in the assay with Klebsiella pneumoniae; 0.39% in the assay on Candida albicans; -12.55% with Cryptococcus neoformans.
For `Cc1ccc2c(c1)C(=C(C#N)C#N)CCN2`, the Inhibition in the assay with Staphylococcus aureus is 5.58%; in the assay on Acinetobacter baumannii it was 12.47%; in the assay with Escherichia coli, 3.17%; with Klebsiella pneumoniae, 22.07%; in the assay on Candida albicans it was 3.21%; in the assay on Cryptococcus neoformans, -7.98%.
Take `CC1=CC(=O)Nc2cncnc2N1`: the Inhibition in the assay with Staphylococcus aureus was 4.06%; with Acinetobacter baumannii it was -8.47%; in the assay on Escherichia coli it was 8.98%; with Klebsiella pneumoniae, 13.83%; in the assay on Candida albicans, 0.16%; in the assay on Cryptococcus neoformans, 0.91%.
For `C=CCNC(=S)NCC=C`, the Inhibition is 10.5% with Staphylococcus aureus; -8.96% in the assay with Acinetobacter baumannii; 3.32% in the assay with Escherichia coli; 27.24% in the assay with Klebsiella pneumoniae; 1.09% with Candida albicans; 2.25% in the assay with Cryptococcus neoformans.
As for `Cc1cc2nc(-c3ccccn3)c(-c3ccccn3)nc2cc1C`, the Inhibition in the assay with Staphylococcus aureus is -0.99%; in the assay on Acinetobacter baumannii, 3.74%; in the assay with Escherichia coli it was 8.69%; with Klebsiella pneumoniae, 9.38%; in the assay on Candida albicans, 1.37%; with Cryptococcus neoformans, -10.29%.
`O=C(Nc1ccc(Br)c2ccccc12)c1ccc2ccccc2c1O`: the Inhibition with Staphylococcus aureus is 0.57%; in the assay with Acinetobacter baumannii, -4.06%; in the assay with Escherichia coli, -4.98%; in the assay with Klebsiella pneumoniae, 22.07%; in the assay with Candida albicans it was 4.96%; with Cryptococcus neoformans, 1.39%.
In the case of `CC(OC(=O)Nc1cccc(Cl)c1)C(=O)O` (centres undefined), the Inhibition is 8.5% with Staphylococcus aureus; 9.43% in the assay with Acinetobacter baumannii; 16.3% with Escherichia coli; 7.75% in the assay on Klebsiella pneumoniae; -1.51% in the assay on Candida albicans; -11.24% in the assay on Cryptococcus neoformans.
As to `CCCCNc1nc(N)ncc1[N+](=O)[O-]`, the Inhibition with Staphylococcus aureus is 5.28%; in the assay on Acinetobacter baumannii, -8.97%; in the assay with Escherichia coli, 14%; in the assay on Klebsiella pneumoniae, 10.57%; with Candida albicans, 8.4%; with Cryptococcus neoformans it was -15.62%.
As for `Cc1cc(-n2cnc3c(O)ncnc32)ccc1N`, the Inhibition with Staphylococcus aureus is 0.18%; with Acinetobacter baumannii it was -17.95%; in the assay on Escherichia coli, 5.61%; in the assay with Klebsiella pneumoniae, 1.65%; in the assay with Candida albicans it was 1.13%; with Cryptococcus neoformans it was -8.1%.
`Cc1nc(Br)c(Br)c(C)c1Br`: the Inhibition in the assay on Staphylococcus aureus was 1.89%; in the assay on Acinetobacter baumannii, -12.31%; in the assay on Escherichia coli it was 7.33%; with Klebsiella pneumoniae it was 11.41%; in the assay on Candida albicans it was 4.5%; in the assay on Cryptococcus neoformans it was -9.77%.
Regarding `CCOC(=O)c1c(C)nc(C)c(C(=O)OCC)c1-c1ccc(OC)cc1`, the Inhibition is 0.94% in the assay with Staphylococcus aureus; 2.04% in the assay with Acinetobacter baumannii; -21.92% in the assay with Escherichia coli; 2.6% in the assay on Klebsiella pneumoniae; 6.74% with Candida albicans; 19.28% in the assay on Cryptococcus neoformans.
For the compound `Oc1ccc(Cl)nn1`, the Inhibition was 1.52% with Staphylococcus aureus; -4.23% in the assay with Acinetobacter baumannii; 4.23% in the assay on Escherichia coli; 8.48% with Klebsiella pneumoniae; 0.96% in the assay with Candida albicans; 1.34% in the assay on Cryptococcus neoformans.
Regarding `O=C(O)C(Cc1c[nH]c2ccccc12)N1C(=O)c2ccccc2C1=O` (centres undefined), the Inhibition with Staphylococcus aureus is 3.51%; with Acinetobacter baumannii, 4.73%; in the assay with Escherichia coli, -5.16%; with Klebsiella pneumoniae, 9.04%; with Candida albicans, 3.93%; in the assay on Cryptococcus neoformans, 13.59%.
In the case of `CN(C)C(=O)OCC1COc2ccccc2O1` (centres undefined), the Inhibition in the assay with Staphylococcus aureus is 14.89%; in the assay on Acinetobacter baumannii, -13.85%; with Escherichia coli, 7.79%; in the assay on Klebsiella pneumoniae it was 12.42%; in the assay with Candida albicans, -0.21%; in the assay with Cryptococcus neoformans it was -9.62%.
In the case of `O=C1CSC(=S)N1/N=C/c1c[nH]c2ccc(Br)cc12`, the Inhibition is -3.88% with Staphylococcus aureus; 11.83% in the assay on Acinetobacter baumannii; 4.81% in the assay on Escherichia coli; 26.71% in the assay with Klebsiella pneumoniae; 19.6% with Candida albicans; -14.16% with Cryptococcus neoformans.

A word on the Inhibition: it is the relative decrease from the control value, in per cent.
